Experimental data: PubChem BioAssay
Active and inactive are the calls of the source.

Tests used:
Albumin (Bos taurus) = Albumin (Bos taurus) (UniProt P02769); assay: bovine serum albumin binders on microarray, profiling panel, artefact control for SMM control protein annotation, biochemical, small-molecule microarray, Alexa647 label, 635/667 nm fluorescence (AID 1118); conditions: BSA-A647 binding, fluorescence 635 nm, higher = more signal;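 also: score merges 667 nm emission intensity and signal-to-noise per printed compound spot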
Sequence of Albumin (Bos taurus) (P02769 whole entry, looked up): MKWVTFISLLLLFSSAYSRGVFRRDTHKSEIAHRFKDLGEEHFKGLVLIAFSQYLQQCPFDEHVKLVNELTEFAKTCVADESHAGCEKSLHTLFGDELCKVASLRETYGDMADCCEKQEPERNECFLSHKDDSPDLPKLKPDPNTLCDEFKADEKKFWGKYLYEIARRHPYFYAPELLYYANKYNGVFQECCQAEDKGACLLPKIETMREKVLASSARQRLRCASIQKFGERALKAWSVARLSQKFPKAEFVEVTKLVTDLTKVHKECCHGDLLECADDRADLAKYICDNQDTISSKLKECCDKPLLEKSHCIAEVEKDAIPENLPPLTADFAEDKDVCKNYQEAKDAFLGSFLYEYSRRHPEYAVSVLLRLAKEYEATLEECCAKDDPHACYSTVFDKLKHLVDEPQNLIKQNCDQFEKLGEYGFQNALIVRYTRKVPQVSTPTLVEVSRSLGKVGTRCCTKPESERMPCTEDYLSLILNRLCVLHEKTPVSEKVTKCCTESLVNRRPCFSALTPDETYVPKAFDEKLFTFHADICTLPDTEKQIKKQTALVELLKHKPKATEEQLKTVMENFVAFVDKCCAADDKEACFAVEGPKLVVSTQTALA

[1] = small-molecule microarray binders of probe aXIP, primary screen, biochemical, NeuroSMM set, 635/667 nm fluorescence (AID 1119); conditions: higher = more signal, called active from +8 up or from −8 down;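 also: probe is the protein aXip251-270 applied at 1 µg/mL to compound-printed slides; binding of probe to printed compounds measured as 667 nm fluorescence plus signal to noise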
[2] = small-molecule binders of probe aNOTCH3, primary screen, biochemical, small-molecule microarray, 635/667 nm fluorescence (AID 1120); conditions: higher = more signal;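 also: probe is a biotin-tagged antibody raised against NOTCH3 rather than NOTCH3 protein; score merges spot fluorescence near 667 nm with spot signal to noise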
[3] = small-molecule binders of probe aNOTCH2, primary screen, biochemical, small-molecule microarray, 635/667 nm fluorescence (AID 1121); conditions: higher = more signal;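 also: score merges feature fluorescence read at 667 nm with its signal to noise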
[4] = molecular target: Carbonic anhydrase 2 (Homo sapiens) (UniProt P00918); assay: CAII small-molecule binders, profiling panel, biochemical, small-molecule microarray, Alexa647-labelled CAII (AID 1122); conditions: CAII-A647 binding fluorescence, higher = more signal
[5] = COS7 lysate on small-molecule microarray, probe aHis, 635 nm (AID 1123); conditions: COS7 cell lysate, fluorescence, higher = more signal;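 also: z-score combines 667nm fluorescence intensity with signal-to-noise per printed compound spot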
[6] = compound binding in COS7 lysate, probe aLAP1, primary screen, cell lysate, small-molecule microarray (AID 1124); conditions: probe aLAP1, fluorescence, higher = more signal;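 also: lysate comes from COS7 cells expressing LAP1 and is applied at 0.3 µg/mL; score merges spot fluorescence near 667 nm with signal-to-noise over triplicate slides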
Sam68 (KHDRBS1) = assay: Sam68 small-molecule binders, primary screen, biochemical, small-molecule microarray, 635 nm fluorescence (AID 1125); conditions: small-molecule microarray binding, higher = more signal;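 also: score merges 667 nm channel intensity with signal to noise over triplicate slides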
[7] = tested on: Chordin-like protein 2 (CHRDL2); assay: CHRDL2 small-molecule binders, primary screen, biochemical, small-molecule microarray, 635 nm fluorescence (AID 1126); conditions: small-molecule microarray binding, fluorescence 635 nm; higher = more signal;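 also: printed compound slides probed with Chrdl2 protein at 4 µg/mL for 1 h at 4 C; score merges 667 nm emission intensity with signal to noise over three replicate slides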
[8] = molecular target: Concanavalin-A (Canavalia ensiformis) (UniProt P02866); assay: ConA small-molecule binders, primary screen, artefact control for SMM control protein annotation, biochemical, small-molecule microarray, Alexa647 label, 635 nm (AID 1127); conditions: ConA-A647 binding fluorescence, higher = more signal;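 also: z combines 667 nm emission intensity with signal-to-noise across three replicate slides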
Sequence of Concanavalin-A (Canavalia ensiformis) (P02866 whole entry, looked up): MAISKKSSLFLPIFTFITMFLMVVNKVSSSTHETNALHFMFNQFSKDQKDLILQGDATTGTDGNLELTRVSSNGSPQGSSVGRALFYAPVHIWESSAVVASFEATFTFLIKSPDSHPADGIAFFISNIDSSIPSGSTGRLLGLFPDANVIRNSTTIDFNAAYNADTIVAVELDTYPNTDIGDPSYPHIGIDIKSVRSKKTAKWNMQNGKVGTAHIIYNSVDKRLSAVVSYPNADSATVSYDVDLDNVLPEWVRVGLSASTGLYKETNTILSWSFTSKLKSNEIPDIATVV

SMILES | composite z-score (Albumin (Bos taurus)) | composite Z-score [1] | composite z-score [2] | composite z-score [3] | composite z-score [4] | composite z-score [5] | composite z-score [6] | composite z-score (Sam68 (KHDRBS1)) | composite z-score [7] | composite z-score [8]
CN(C)CCCC[C@@H]1NC(=O)[C@H]2C[C@@H](C(=O)NCCCCCCN)[C@@H](c3ccc(O)cc3)N2C1=O | 0.887 | 0.37 (inactive) | 0.665 | 0.419 | 0.35 | 1.48 | 1.09 | 1.28 | 1.04 | 1.04
NCCCCCNC(=O)[C@@H]1C[C@@H]2C(=O)N[C@@H](Cc3ccccc3)C(=O)N2[C@@H]1c1ccc(O)cc1 | 0.507 | 0.839 (inactive) | -0.0716 | -0.108 | 0.231 | 2.21 | -0.304 | 1.24 | -0.129 | 0.968
COc1cc(Br)cc(C(O)C2C=CC3C(=O)N(C)C(=O)C3N2N2CCCCC2)c1OC (stereo not given) | 0.435 | 1.94 (inactive) | -0.165 | -0.0708 | 0.707 | 1.28 | 0.112 | -0.309 | -1.39 | 0.18
CCOC(=O)C1=CC[C@@H](c2ccccc2)N(S(=O)(=O)c2ccc(C)cc2)[C@H]1c1ccccc1C | 0.767 | -0.663 (inactive) | 0.183 | 0.103 | 0.743 | 0.838 | 0.201 | 0.841 | -0.0352 | 0.705
O=C1O[C@H](c2ccccc2)[C@H](c2ccccc2)N2[C@H]1[C@@H](C(=O)N1CCCCCCC1)[C@]1(C(=O)Nc3ccc(C#CC4=CCCCC4)cc31)[C@H]2c1ccc(OCCO)cc1 | 0.833 | 7.2 (inactive) | 2.11 | 1.05 | 0.837 | 3.66 | 1.3 | 1.25 | 1.48 | 1.15
C=C(CCCC)/C(=C/C[C@H](OC(C)=O)c1ccccc1OCCO)c1cc(C(=O)OC)ccc1OC | 0.0908 | 0.0578 (inactive) | -0.141 | -0.117 | 0.767 | 0.0095 | 0.095 | 0.287 | -0.193 | -0.701
COCCOC(=O)N1C(=O)[C@@]2(c3cc(C#CCCO)ccc31)[C@H](C(=O)N1CCCCCCC1)[C@H]1C(=O)O[C@H](c3ccccc3)[C@H](c3ccccc3)N1[C@@H]2c1ccc(OCCO)cc1 | 0.796 | 1.91 (inactive) | 1.33 | 0.833 | 0.549 | 2.75 | 0.906 | 1.3 | 1.26 | 1.16
CCCCCCc1nc(-c2cc(C)c(OC)c(C)c2)cc2c1[Si](C(C)C)(C(C)C)OC2 | -0.623 | 0.244 (inactive) | -0.0111 | -0.113 | 0.0878 | -0.241 | -0.0553 | 0.363 | 0.119 | 0.208
CCCCC(CC)C(O)C1C=CC2C(=O)N(Cc3ccccc3)C(=O)C2N1n1cnnc1 (stereo not given) | 0.0178 | 0.0835 (inactive) | 0.0116 | -0.126 | 0.424 | 0.262 | -0.192 | 0.26 | -0.353 | 0.273
CCOC(=O)C[C@H]1[C@H](OC(=O)c2ccc(C(=O)c3ccccc3)cc2)[C@@H](NC(=O)c2ccc3ccccc3c2)c2cc(OCCCO)ccc2N1C(=O)Cc1ccc(OC)cc1 | 0.638 | -0.68 (inactive) | -0.0932 | -0.149 | 0.009 | 0.899 | 0.0147 | 0.484 | -0.197 | 0.114
COc1ccc([Si](C)(C)[C@@H]2[C@@H](CCO)O[C@]3(C(=O)N(Cc4ccc(N(C=O)c5ccccc5)cc4)c4ccccc43)[C@H]2C)cc1 | 0.842 | -0.119 (inactive) | 0.0842 | -0.0621 | 0.285 | 0.313 | -0.456 | 0.495 | -0.402 | 0.786
COC(=O)[C@@]1(Cc2ccc(OC)cc2)[C@H]2c3cc(C(=O)N(C)C)n(Cc4ccc(S(C)(=O)=O)cc4)c3C[C@H]2CN1C(=O)c1ccccc1 | 0.49 | -0.357 (inactive) | 0.697 | -0.168 | 0.725 | 2.72 | 0.969 | 0.549 | -0.948 | -1.06
CC(C)C(O)C1C=CC2C(=O)NC(=O)C2N1Nc1ccc(Cl)cc1Cl (stereo not given) | 0.523 | 0.449 (inactive) | -0.0414 | -0.0659 | 0.751 | 1.78 | 1.33 | 0.531 | -0.827 | -0.478
CN1C=C(C(=O)OCCS(C)(=O)=O)C(C(=O)OCCS(C)(=O)=O)=CC(c2ccc(CO)cc2)=CC1C1CC1 (stereo not given) | -0.0317 | 0.0063 (inactive) | -0.0918 | -0.133 | 0.497 | 0.951 | 0.901 | 0.449 | -0.246 | 0.168
CCOC(=O)[C@H]1C/C=C/C[C@H](C(=O)OCC)C(=O)O[C@H]2[C@@H](OC)O[C@H](CO)[C@@H](OC(=O)c3c(OC)cccc3OC)[C@@H]2OC1=O | 0.0961 | 0.338 (inactive) | 0.275 | -0.108 | 0.512 | 1.66 | 0.47 | 1.26 | 0.83 | 0.932
[N-]=[N+]=NCc1ccccc1C[C@]1(C(=O)N2CCCCC2)N=C(c2ccc(OCCCO)cc2)O[C@H]1c1ccccc1N=[N+]=[N-] | 0.836 | -0.602 (inactive) | 0.194 | 0.0097 | 0.593 | 2.45 | 0.799 | 1.33 | -0.518 | 1.1
CC(C)NC(=O)[C@@H]1c2ccccc2C(=O)N(C2Cc3ccccc3C2)[C@H]1c1ccc(CO)cc1 | 0.416 | 0.392 (inactive) | -0.145 | -0.117 | 0.492 | 1.62 | 0.781 | 0.983 | -0.321 | 0.771
COC(=O)[C@@]1(Cc2ccc(F)cc2)[C@H]2c3cc(C(=O)N(C)C)n(Cc4cc(F)c(F)c(F)c4)c3C[C@H]2CN1C(=O)c1ccccc1 | 0.935 | 0.0144 (inactive) | 0.672 | 0.214 | 0.613 | 2.37 | 0.351 | 1.13 | -0.0618 | 1.13
CC1CC/C=C\[C@H]2OC34C=CCN(Cc5ccccc5)C(=O)[C@H]3N(CCCO)C(=O)[C@@H]4C2C(=O)O1 (stereo not given in full) | -0.0908 | -0.422 (inactive) | -0.437 | -0.155 | 0.861 | -0.0465 | 1.25 | -0.649 | -0.933 | -0.841
C=C(CCCC)/C(=C/C[C@H](OC(=O)c1ccncc1)c1ccccc1OCCO)c1cnc2ccccc2c1 | 0.0803 | -0.153 (inactive) | 0.0259 | -0.182 | 0.862 | 1.25 | 0.406 | 1.16 | 0.66 | 1.14
C=CCNC(=O)[C@H]1[C@@H]2C(=O)O[C@@H](c3ccccc3)[C@@H](c3ccccc3)N2[C@@H](c2ccccc2OCCO)[C@]12C(=O)Nc1ccc(C#CCC(C(=O)OC)C(=O)OC)cc12 | -0.195 | 1.15 (inactive) | 0.308 | 0.0029 | 0.251 | 2.23 | 0.634 | 1.29 | 1.37 | 0.944
COCCCNC(=O)[C@@H]1c2ccccc2C(=O)N(Cc2ccccc2Cl)[C@H]1c1ccc(CO)cc1 | -0.432 | -0.129 (inactive) | -0.147 | 0.151 | 0.656 | 1.72 | -0.503 | 0.95 | 0.683 | 0.772
Cc1ccccc1C(O)C1C=CC2C(=O)N(c3ccccc3)C(=O)C2N1Nc1ccc(C(C)C)cc1 (stereo not given) | 0.868 | 0.403 (inactive) | 0.344 | -0.0983 | 0.304 | 2.1 | 0.68 | 1.15 | -0.219 | 1.15
COCCCNC(=O)[C@]1(CCC(=O)OC(C)(C)C)N=C(c2ccc(OCCCO)cc2)O[C@@H]1c1ccccc1CN=[N+]=[N-] | 0.839 | 0.0707 (inactive) | 0.395 | -0.0411 | 0.78 | 2.03 | 1.8 | 1.3 | 0.0091 | 1.12
O=C1C2C=CC(C(O)c3cc(C(F)(F)F)cc(C(F)(F)F)c3)N(n3cnnc3)C2C(=O)N1Cc1ccccc1 (stereo not given) | 0.184 | -0.0461 (inactive) | -0.0391 | 0.392 | 0.68 | 1.58 | -0.0088 | 0.824 | -1.04 | 0.516
C=C(CCCC)/C(=C/C[C@@H](OC(C)=O)c1ccc(OCCO)cc1)c1cnc2ccccc2c1 | 0.631 | -0.302 (inactive) | 0.0964 | -0.0942 | 0.718 | 0.696 | 0.35 | 1.28 | 0.963 | 0.555
C=C(COC)/C(=C/C[C@@H](OC(C)=O)c1ccc(OCCO)cc1)c1cnc2ccccc2c1 | 0.0772 | -0.225 (inactive) | 0.112 | -0.14 | 0.913 | -0.161 | 0.999 | 0.74 | 1.41 | 1.14
C=CCOC(=O)[C@H]1[C@@H]2C(=O)O[C@@H](c3ccccc3)[C@@H](c3ccccc3)N2[C@@H](c2ccc(OCCOC(=O)[C@@H]3C[C@@H]4C(=O)N[C@@H](CC(C)C)C(=O)N4[C@@H]3c3ccc(O)cc3)cc2)[C@]12C(=O)Nc1ccccc12 | 0.481 | 0.183 (inactive) | 0.058 | -0.0631 | 0.592 | 2.62 | 0.545 | 1.29 | 1.25 | 1.15
